Records with an inconclusive call do not appear. Activity calls are given as the source filed them. Calls come from the whole dose curve; as a rule, active = well fitted activation curve with a large enough effect; inconclusive = small, poorly fitted or top-dose-only effect; inactive = flat fitted curve, though single readings scatter.
Assay: qHTS for Inhibitors of Cell Surface uPA Generation: Confirmatory Assay for Cherry-picked Compounds; note: 0% is about no effect
Settings: cell surface uPA activity generation, qHTS confirmation; series mostly up to 115 µM; inhibition: at the top concentration
Description: The overall objective of this project is to perform a quantitative high throughput screen (qHTS) to identify novel compounds that inhibit the generation of cell surface urokinase activity. The urokinase plasminogen activator (uPA) is one of the two primary endogenous systems that mediate plasminogen activation into plasmin. Members of this system, including uPA and its receptor (uPAR), are overexpressed in several malignant tumors. This system plays a major role in adhesion, migration, invasion and metastasis of cancer cells. Small molecule inhibitors of the uPA system will serve as probes to understand the molecular mechanisms of the uPA cascade and better understanding the micro-environmental circumstances that facilitate the activation of plasminogen by uPA, and finally may provide novel candidate agents for anticancer drug therapy.
[…] […] Upon inhibition of the uPA activation cascade, the subsequent cell surface uPA activity-dependent translocation of LF into the cytoplasm is inhibited. ATP-Lite is used to measure intracellular ATP concentrations (measure cell viability) which remain increased if LF entry into the cytoplasm is inhibited. This validation assay was performed using a small set of cherry picked compounds. Activation of cell viability (increase in luminescence signal) due to inhibition of the cell surface uPA generation is the desired outcome of this assay.
NIH Chemical Genomics Center [NCGC]
NIH Molecular Libraries Probe Centers Network [MLPCN]
Assay Submitter (PI): Thomas Bugge, National Institute of Dental and Craniofacial Research, NIH
Cultured RAW 264.7 were dispensed into 1536-well clear bottom, white walled tissue culture plates at a density of 4000 cells/well and were incubated overnight (12-16 h) at 37 C in a 5% CO2 incubator. Serially diluted compounds (1:5 dilution) in 23 nl DMSO were added to cells (0.0024 uM to 3.83 uM final concentration). […] Compound and reagent-treated plates were incubated for 24 h at 37 C in a 5% CO2 incubator. Three microliter of PerkinElmer ATPlite was then added to each well and luminescence was detected using the PerkinElmer ViewLux plate reader for a 5 sec exposure.

inhibition, inactive:
CCOc1ccc(C(=O)NCC(=O)N2CCN(C/C=C/c3ccccc3)CC2)cc1OCC -1.3%
COc1ccccc1NS(=O)(=O)c1cc(NC(=O)CCc2nc3ccccc3c(=O)[nH]2)ccc1C -1.6%
COc1cc(/C=C(/C#N)C(=O)Nc2ccccc2)ccc1OCc1ccc(C(=O)O)cc1 -0.128%
O=C(c1cc([N+](=O)[O-])cc([N+](=O)[O-])c1)N(c1ccccn1)c1ccccn1 -1.86%
Cn1c(SCC(=O)NNC(=O)c2ccc(Br)cc2)nnc1-c1cccnc1 -1.95%
Cc1ccccc1OCCC(=O)NNC(=O)c1ccccc1F -0.751%
CCC1(CC)NC(=O)N(CC(=O)OCC(=O)c2cc(C)c(C)cc2C)C1=O -1.52%
CCOCCCn1c(SCC(=O)Nc2cc(OC)ccc2OC)nc2ccccc2c1=O -3.62%
Cc1oc(-c2ccccc2F)nc1CS(=O)CC(=O)NCc1ccc(F)cc1 (stereo not given) -1.82%
Cc1ccc2oc(C(=O)N(Cc3ccc(N(C)C)cc3)C3CCS(=O)(=O)C3)c(C)c2c1 (stereo not given) -3.77%
Cc1ccc2nc(Nc3ccc(Cl)cc3)c3nncn3c2c1 1.44%
O=C(Cn1cnc2c(OCc3ccccc3)ncnc21)NCCCN1CCCC1=O -2.76%
O=C(NC1CCCC1)c1nc2c(nnn2Cc2ccccc2Cl)c(=O)[nH]1 -2.2%
COC(=O)Cc1c(C)c2ccc(OCC(=O)N3CCCC(C)C3)c(C)c2oc1=O (stereo not given) -2.44%
COc1ccc(C[C@@H]2OC3(C=CC(=O)C=C3)O[C@H]2Cc2ccc(OC)cc2)cc1 -3.22%
Cc1ccccc1C(=O)NCC(=O)Nc1ccc(C)c(S(=O)(=O)N2CCCCCC2)c1 -3.15%
Cc1ccc(CC2CC(=O)N(c3cc(C)ccc3C)C2=O)cc1 (stereo not given) 3.02%
O=C(NNC(=O)c1ncc(Cl)c(Cl)c1Cl)c1ccc(F)cc1 1.74%
c1ccc(C2[C@H]3CN(Cc4cccnc4)[C@H](c4ccccc4)C34CC2(c2ccccc2)C4)cc1 (stereo not given in full) 2.4%
O=C(NC(=S)Nc1c(F)cc(F)cc1Br)c1ccc2c(c1)OCCO2 0.29%
Cc1ccc(/C=N/NC(=O)c2ccc3nc[nH]c3c2)s1 -2.96%
Cc1ccc(C(=O)NNC(=O)CNc2cccc(Cl)c2)cc1 -2.22%
CCC(C)NC(=O)c1ccc2nc(-c3ccc(OC)c(OC)c3)c(-c3ccc(OC)c(OC)c3)nc2c1 (stereo not given) -3.49%
COc1cc(CNCCc2ccccc2)cc(Br)c1OCC(=O)Nc1ccccc1C -2.29%
CC(=O)N1CCN(C(=O)CSc2cc(C)c(Br)cc2C)CC1 -1.37%
CCN(CC)C(=O)Cn1cc(/C=C(\C#N)C(=O)NC2CC2)c2ccccc21 1.37%
Cc1ccc(S(=O)(=O)NC(=O)Nc2nccs2)cc1 -3.13%
CC1CC(C)(C)Nc2ccc(N=O)cc21 (stereo not given) -3.61%
Cc1cc(C)nc(NC(=O)CSc2nccc(C)n2)n1 -3.03%
CSc1nc(N)nc2c1ncn2CC(=O)NCC1CCCO1 (stereo not given) 0.303%
CC(C)(C)S(=O)(=O)N1C[C@H]2CC/C=C\C/C(c3ccccc3)=C\2[C@@H]1CCO -0.435%
COc1ccc(Cl)cc1NC(=O)CSc1nc(=O)n(CCN(C)C)c2c1CCCC2 -4.07%
CCCCNc1c(-c2ccc(-c3cccc(Cl)c3)cc2)nc2ccccn12 -3.49%
COc1ccccc1C(=O)Nc1cccc(C(=O)c2ccccc2)c1 -2.99%
COc1ccc(-c2csc(NC(C)c3nc4cc(C(=O)NCCCO)ccc4n3Cc3ccc(C)cc3)n2)cc1 (stereo not given) -1.07%
O=C(NC(=O)c1ccccc1)Nc1cccc(S(=O)(=O)N2CCCCC2)c1 -0.931%
CC(=O)c1c(C)n(-c2ccccc2Br)c2ccc(O)cc12 -3.45%
CCC(CC)Nc1ccc(C(CC(N)=O)NC(=O)Cc2ccc(Br)cc2)cc1[N+](=O)[O-] (stereo not given) -2.62%
COc1ccc(CCNC(=O)Cn2c(=O)n(-c3cc(F)ccc3F)c(=O)c3sccc32)cc1OC -0.0942%
NC(=O)CC(NC(=O)Cc1cccc2ccccc12)c1ccc(N2CCN(c3ccccc3)CC2)c([N+](=O)[O-])c1 (stereo not given) 0.273%

— PubChem BioAssay AID720519 (National Center for Advancing Translational Sciences (NCATS), 2013)
